The structures appear in SMILES notation. The whole screen tested about 69,000 compounds, of which about 8,600 (12%) showed an effect of 50% or more. Only a selection was taken, and strong results are over-represented in it overall.

The subject of this test is Plasmodium berghei. The experiment in a line: Screen against P. berghei liver stage (PbLuc), transformed with Luciferase, at 10uM. Type of test: functional, HepG2. The conditions noted are these: tested at 10 uM.
Take `O=C(c1ccc(F)c(F)c1)N1CCCSCC1CN1CCCC1` (centres undefined): the INHIBITION is reported as 25.3%. As for `CCc1nc(C2CCCN2C(=O)c2nccnc2N)no1` (centres undefined), the INHIBITION came out at -3.18%. Turning to `O=C(c1ccc2c(c1)CCO2)N1CCN(c2cnccn2)CC1`, the INHIBITION was -32%. Regarding `CC(C)Oc1ncccc1CNC(=O)Nc1ccccn1`, the INHIBITION is reported as -17.6%. `CCOCCOc1ccc(S(=O)(=O)N2CCc3c(nc[nH]c3=O)C2)cc1`: the INHIBITION is 5.05%. In the case of `CC(C)(C)C(=O)N1C[C@@H]2COC[C@]2(c2nnc(C3CC3)o2)C1`, the INHIBITION is on record as -9.54%. In the case of `CC(O)CN1CCN(C(=O)c2cc3ccccc3c(=O)[nH]2)CC1` (centres undefined), the INHIBITION is -3.95%. As for `O=C(CN1CCCC(c2ncc[nH]2)C1)NCC(F)(F)F` (centres undefined), the figure is 81.2%. The value for `Cc1cccc(C(C)CNC(=O)N2CCOCC3(CCOCC3)C2)c1` (centres undefined) was -7.36%. Turning to `Cc1cccc(O[C@H]2COCCN(Cc3sc(C)nc3C)C2)n1`, the INHIBITION is on record as -60.9%. Consider `c1ccc2c(c1)C(NC1CCCC1)CC21CCNCC1` (centres undefined), for which the INHIBITION is recorded as 71.1%. The value for `CC[C@@H](CO)Nc1nccc(-c2cnc3sc(C)cn3c2=O)n1` was 11.5%; that for `CN1CCN(c2cnn(Cc3ccc(S(C)(=O)=O)cc3)c(=O)c2)CC1` was 51.5%. On to `Cc1ccc(F)c(NC(=O)CCC(=O)N(C)Cc2nc(C)c[nH]2)c1`, for which the INHIBITION is reported as 53.9%.

Turning to `CC(C)(CO)Nc1cc(-c2cn[nH]c2)ncn1`, the INHIBITION is recorded as 56%. For the molecule `O=C(CN1CCOC1=O)N(Cc1ccccc1)Cc1nccs1`, the INHIBITION was determined as 22.1%. As for `Fc1cccc(-c2nnn3c2COCC(CNCc2nccs2)C3)c1` (centres undefined), the INHIBITION is given as 47.5%. As for `COc1ccc(Cn2c(CCc3c(C)n[nH]c3C)n[nH]c2=O)cc1`, the INHIBITION turned out to be -5.08%.

Consider `CC(=O)c1c(C)nn(S(=O)(=O)c2ccc(C)cc2)c1C`, for which the INHIBITION is listed as -15.5%. As for `Cc1cc(CN(C)Cc2ncc(-c3cccs3)o2)no1`, the figure is 1.84%; as for `Cc1csc(C2CCCCN2C(=O)c2cc(C(C)C)[nH]n2)n1` (centres undefined), 70.8%. `Cc1nc(CN(C)Cc2cc3c(cc2OC(F)F)OCO3)oc1C`: the INHIBITION is 11.3%. As for `CNc1ncc(-c2ccc(NC(=O)[C@@H]3CCCCN3)cc2)cn1`, the figure is 4.08%. Turning to `Cc1nnnn1-c1cc(NCc2cccc(C#N)c2)ccc1F`, the INHIBITION is given as 31%. As to `CC(C)c1cc(NC(=O)Cn2cnc3ccccc3c2=O)[nH]n1`, the INHIBITION was -27.4%.

Take `Cc1cnn(CCNCc2nc(-c3ccccn3)no2)c1`: the INHIBITION was -50.5%. The value for `Cc1nc(C)n(CC2CCCN2CCc2ccncc2)n1` (centres undefined) was -21.985%; that for `O=C(c1ccccc1F)N1CCN(CCCn2cncn2)CC1` was 32.3%; that for `O=C(C1CC=CC1)N1C[C@@H](OCc2cccnc2)[C@H]2OCCC[C@H]21` was 0.72%. Take `COCC(=O)N1C[C@H]2CNC[C@@]2(C(=O)NCc2nc(C)cc(C)n2)C1`: the INHIBITION is on record as 1.45%. As for `COc1c(C2CCCN2CC(=O)NCc2ccccn2)c(C)nn1C` (centres undefined), the figure is 19.6%. As for `O=C(Nc1ccc(CCN2CCSCC2)cc1)NC1CC1`, the figure is 1.79%; as for `CCS(=O)(=O)c1ncc(CN2CCSCC2)n1CCc1ccccc1`, 58.9%. In the case of `COc1cc(CNCC(O)c2ccc(C)cc2)cc2c1OCCO2` (centres undefined), the INHIBITION is on record as 21.8%. On to `Cc1cc(C(F)(F)F)n2nc(C3CCCN3C3CCSCC3)cc2n1` (centres undefined), for which the INHIBITION was determined as 5.535%. In the case of `O=C(Cc1ccccc1)C1CCCN(Cc2cncn2C2CCCC2)C1` (centres undefined), the INHIBITION was found to be 69%. As for `CCN1CC(C(=O)N2CCN(c3cnn(C)c(=O)c3)CC2)CCC1=O` (centres undefined), the figure is -22%.

`COC(=O)CC(NC(=O)c1cccc(CS(C)(=O)=O)c1)c1cccs1` (centres undefined): the INHIBITION turned out to be 71.2%. Turning to `CC(CNC(=O)N1CCN(CC(F)F)CC1)Cc1cccs1` (centres undefined), the INHIBITION worked out at -13.2%. In the case of `Cc1nc2ccccc2nc1CN1CCn2nc(CCC(=O)O)cc2C1`, the INHIBITION worked out at 36%. As for `CC(C)n1ccc(-c2cc(C(=O)N3CCN(C)CC3)c3ccccn23)n1`, the figure is 16.9%; as for `CC(C)(C)OC(=O)N1CCCc2ccc(NCc3ccon3)cc21`, 55.4%. Take `Cc1ccc(-c2cn[nH]c2C2CCCN(c3ncccn3)C2)cc1` (centres undefined): the INHIBITION is 27.6%. As for `CCOC1CCCN(C(=O)c2ccccc2NCc2cccnc2)C1` (centres undefined), the INHIBITION turned out to be 16.8%. The value for `CN1C(=O)CCC12CCCN(C(=O)c1ccncc1F)C2` (centres undefined) was -12.2%; that for `Cc1ccc(CN(Cc2[nH]cnc2C)C2CC(C)(C)NC(C)(C)C2)o1` was 38.2%.

As to `N#CCCN(CC1CCCO1)C(=O)c1ccsc1` (centres undefined), the INHIBITION is reported as 57.9%. Regarding `COc1cccc2cc(CNC(=O)N3CCC(N4CCCC4)C3)oc12` (centres undefined), the INHIBITION worked out at 54.4%.

Take `Cc1cc(N2CCN(C(=O)c3cccnc3)CC2)nc(C)n1`: the INHIBITION is 6.26%. `Cc1nc2ccccc2n1CCNCc1cccc(C#N)c1`: the INHIBITION was found to be 17.5%. For the molecule `NCC(CO)Cc1cccc(OC(F)(F)F)c1` (centres undefined), the INHIBITION stood at -14.5%. Regarding `CCOC(=O)c1sc2ccsc2c1CNC(=O)C(C)OC` (centres undefined), the INHIBITION is given as 17.8%. As for `COC(=O)C1(NCC(=O)Nc2cc(C)ccc2OC)CCCCC1`, the figure is 5.11%. For `CCOC1COC2(CCN(CC3CCOCC3)CC2)C1` (centres undefined), the INHIBITION is 31.2%.

As for `CCC(C)CN1CCC(n2cc(C3CCCCC3)nn2)CC1` (centres undefined), the INHIBITION is on record as 77.6%. Take `COc1ccc(NC(=O)c2ccccc2NCc2ncnn2C)cc1`: the INHIBITION was 47.4%. Turning to `CCc1ccc(C(=O)N2CCN(c3nc(C)cc(OC)n3)CC2)o1`, the INHIBITION worked out at 19.2%.

For the molecule `COCc1cc(NCc2ccccc2-n2cncn2)ncn1`, the INHIBITION is reported as 15.7%. Regarding `Cc1cc(C(F)(F)F)nc(C2CCCN2S(C)(=O)=O)n1` (centres undefined), the INHIBITION was 20.2%.

Values taken from ChEMBL document CHEMBL4513216, “Probing the Open Global Health Chemical Diversity Library for Multistage-Active Starting Points for Next-Generation Antimalarials” (ACS Infect Dis, 2020).
